This is a sample that favours compounds with a hit; in the whole collection about 11% have one here.
PNC inhibitor = High Content Assay for Compounds that inhibit the Assembly of the Perinucleolar Compartment. PC3M PTB-GFP, PNC prevalence imaging, 16 h; stronger effect = lower value. activity change (PNC), negative = inhibition, % at 10 µM. 140,000 compounds, 3.1% hits. AID 2417, 2010;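 active means readout at or below -70, meaning at least 70% loss of cells showing the perinucleolar compartment, a nuclear body marking cancer cells; inconclusive means readout between -30 and a set limit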;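 further: plate controls were DMSO wells for no effect and camptothecin positive control wells for full effect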
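Read-out is percentage of cells bearing a perinucleolar compartment, from automated 20x imaging of fixed, Hoechst-stained PC3M PTB-GFP cells. Cells were seeded 4 h, then exposed 16 h to compound (23 nl of library stock) in duplicate plates.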
HPGD block = qHTS Assay for Inhibitors of HPGD (15-Hydroxyprostaglandin Dehydrogenase). 15-hydroxyprostaglandin dehydrogenase [NAD(+)] (Homo sapiens), P15428. Potency, µM, without a hit: top-dose activity change, negative = inhibition, usual class: inhibitors. 150,000 compounds, 4.3% hits. AID 894, 2007. purified HPGD, NADH fluorescence kinetic, PGE2 substrate; further: potency means the concentration at half of the fitted maximal effect
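NADH formation kinetics: reaction with 30 uM PGE2 and 1 mM NAD+ (final), 20 nM enzyme, Tris-HCl pH 8 with Tween 20, after 15 min compound preincubation at room temperature. Fluorescence change, last versus first of five reads.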
ALDH1A1 inh = qHTS Assay for Inhibitors of Aldehyde Dehydrogenase 1 (ALDH1A1); Potency, µM (highest dose often 75.3 µM), inactives show at the top dose activity, negative = inhibition, hits mostly inhibitors; AID 1030, 2008; 220,000 compounds, 7.3% hits; Purified ALDH1A1, NADH fluorescence, propionaldehyde substrate;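 further: potency means the concentration at half of the fitted maximal effect; plate controls were no enzyme wells and a reference inhibitor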
KDM4E inh = qHTS Assay for Inhibitors of Human Jumonji Domain Containing 2E (JMJD2E) | JMJD2E catalytic domain, FDH-coupled NADH fluorescence (FDH is formaldehyde dehydrogenase) | Potency, µM (titrated, usually from 57.1 µM), for inactives: at the highest dose activity change, negative = inhibition, most hits filed as inhibitors | 230,000 compounds, 1.6% hits;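 further: potency means the concentration at half of the fitted maximal effect; 0% = wells with enzyme and -100% = buffer wells without enzyme; nearly all actives have a fitted effect of over 50% in size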
Target sequence (B2RXH2 1-337 limits assumed): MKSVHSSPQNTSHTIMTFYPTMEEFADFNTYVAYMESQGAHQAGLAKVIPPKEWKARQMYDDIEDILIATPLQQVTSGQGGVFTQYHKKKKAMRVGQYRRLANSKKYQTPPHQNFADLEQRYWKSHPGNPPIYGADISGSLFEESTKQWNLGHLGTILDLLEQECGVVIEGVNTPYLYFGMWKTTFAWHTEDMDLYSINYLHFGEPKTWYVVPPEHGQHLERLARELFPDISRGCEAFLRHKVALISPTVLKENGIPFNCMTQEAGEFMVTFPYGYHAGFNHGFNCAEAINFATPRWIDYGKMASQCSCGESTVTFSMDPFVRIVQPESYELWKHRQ
* marks the source's active call; other numbers are inactive results; ? = inconclusive; . = not tested or not shown; ! = not active in a repeat; [ ] = dose if it differs, or a comment. Unless noted, the call rests on the fitted dose curve; in most records, active means well fitted inhibition curve with a large enough effect (not every such curve was filed as active); inconclusive means small, poorly fitted or top-dose-only effect, or another doubt; inactive means no such curve, though single readings can be large or run the other way. Unless noted, on the % scale 0 is the no-effect control and ±100 the full control effect.

SMILES | PNC inhibitor | HPGD block | ALDH1A1 inh | KDM4E inh
CC1Oc2cc3c(-c4c(O)cc(O)c5c(O)c6c(cc45)OC(C)C(C)C6=O)c(O)cc(O)c3c(O)c2C(=O)C1C (stereo not drawn) | . | . | ? | 20µM*
C[C@]12CC[C@@H]3c4ccc(O)cc4CC[C@H]3[C@@H]1C[C@@H](O)[C@@H]2O[C@@H]1O[C@H](C(=O)O)[C@@H](O)[C@H](O)[C@H]1O | 30 | -9% | -4% | 22µM*
CCN(CC)S(=O)(=O)c1ccc(N=Cc2c(O)n(-c3ccccc3)c(=O)[nH]c2=O)cc1 | ? | -26% | 22µM* | -18%
CCc1nc2ccccc2c(=O)n1-c1ccccc1[N+](=O)[O-] | 31 | -9% | ? | 2%
O=C(c1ccc2c(c1)ncn2C1CCCCC1)N1CCC2(CC1)OCCO2 | 56 | 7.9µM* | -2% | 0%
C=CC(=O)OCC(CO)(COC(=O)C=C)COC(=O)C=C | . | -5% | 0.4µM* | .
O=C1NC(=O)N(c2ccc3c(c2)OCO3)C(=O)/C1=C/c1ccc(N2CCCC2)o1 | 1 | -11% | -3% | -1%
O=P(OCCCl)(OCCCl)OCCCl | . | -11% | 28µM* | .
CC(C)C(C)/C=C/C(C)C1CCC2C3=CC=C4CC(O)CCC4(C)C3CCC21C (stereo not drawn) | . | -11% | ? | -14%
Cc1ccc(S(=O)(=O)CC(C)(O)C(=O)Nc2cccc(C(F)(F)F)c2)cc1 (stereo not drawn) | 8 | -3% | 4% | -3%
CCOP(=S)(OCC)Oc1ccc([N+](=O)[O-])cc1 | . | -12% | 16µM* | .
CCCCC(=O)Cl | . | -8% | ? | .
Cc1cc(C)cc(N2C(=O)NC(=O)/C(=C/c3cccn3-c3ccc(Cl)cc3)C2=O)c1 | 10 | 4µM* | 9% | -2%
O=C(c1ccccc1)[C@H]1[C@H](c2ccccc2[N+](=O)[O-])N1C1CCCCC1 (stereo partly drawn) | . | -20% | 3%[13.5 µM] | .
Cc1cnn(-c2cc(Oc3ccccc3)ncn2)c1 | -26 | . | 22µM* | -1%
COc1ccc(CCNc2oc(-c3ccc(OC)c(OC)c3)nc2P(=O)(OC)OC)cc1OC | -1 | ? | 10% | 1%
c1ccc2c(CCNC3=NCCC3)c[nH]c2c1 | -83* | -10% | 3% | 6%
CCC12CCCN3CCC4(c5ccc(OC)c(O)c5N(C(C)=O)C4CC1)C32 (stereo not drawn) | . | 3% | 1% | 7%
Nc1ccc(S(=O)(=O)c2ccc(NCN3C(=O)NC(=O)C(=O)C3=O)cc2)cc1 | . | -18% | 9%[13.5 µM] | .
Cc1ccccc1N1C(=O)NC(=O)/C(=C\c2cnn(-c3ccccc3)c2)C1=O | -13 | 10µM* | 18µM* | 3%
Cc1ccc(N2C(=O)/C(=C/c3ccc(CN(CCC#N)S(C)(=O)=O)o3)C(=O)NC2=S)cc1C | 33 | 14µM* | 20µM* | 0%
COC(=O)C12CC3=CCC4C(=O)N(c5ccccc5)C(=O)C4C3Cc3ccccc3[C@@H]1CNC2=O (stereo partly drawn) | . | -3% | -7% | 7%
C=C(C)c1ccccc1 | . | -1% | 7% | .
Nc1c(C(=O)Nc2ccc([As](=O)(O)O)cc2)cnc2nnnn12 | . | 0% | -4%[13.5 µM] | .
CCC(C)N1C(=O)/C(=C\c2ccc(N3CCCCCC3)cc2)C(=O)NC1=S (stereo not drawn) | -12 | 20µM* | 0.13µM* | ?
SMILES | PNC inhibitor | HPGD block | ALDH1A1 inh | KDM4E inh
COC(=O)[C@]1(C)CC[C@@]2(C)CC[C@@]3(C)C4=CC=C5C(=CC(=O)C(O)=C5C)[C@@]4(C)CC[C@@]3(C)C2C1 (stereo partly drawn) | . | 20µM* | -10% | ?
COc1ccc(N/N=C/c2c(O)n(-c3cccc(C)c3)c(=O)[nH]c2=O)cc1 | . | . | 3.2µM* | -26%
NC(N)=NCCCCCCCCCCN=C(N)N | . | 4% | 5% | 12%
C=C(C)c1ccccc1 (tested in a mixture with another compound) | . | 1% | 1%[13.5 µM] | .
Cc1c(O)c(=O)ccn1C | ? | 0% | -2% | 7.9µM*
COc1ccc(N/N=C/c2c(O)n(-c3ccc(C)c(C)c3)c(=O)[nH]c2=O)cc1 | 51 | ? | 1.6µM* | ?
OCCBr | . | -3% | 5% | .
CCOC(=O)c1ccc(NC(=O)c2c(O)[nH]c(=O)[nH]c2=O)cc1 | ? | 14µM* | ? | ?

Bioassay records (PubChem BioAssay)
